Results filed as inconclusive are left out. Activity calls are given as the source filed them. Calls follow the shape of the dose curve; as a rule, active = well fitted curve in the direction sought with a large enough effect; inconclusive = small, poorly fitted or top-dose-only effect, or another doubt; inactive = no such curve, though single readings can be large; an effect the other way counts as inactive or inconclusive.
How the values were obtained:
[1] = biological target: ATP-dependent 6-phosphofructokinase (Trypanosoma brucei brucei) (UniProt O15648); test: qHTS Assay to Find Inhibitors of T. brucei phosphofructokinase: hit validation (AID 492961)
Summary of the method: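 Measures ADP output of PFK (1.25 nM) at 0.1 mM ATP, 0.5 mM F6P, pH 8.0 TEA buffer with 5 mM MgCl2. No-enzyme wells define full inhibition; uninhibited enzyme wells define zero.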

[2] = qHTS profiling for inhibitors of Plasmodium falciparum proliferation (AID 504749);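 as to activity, negative = inhibition: 0% = DMSO vehicle and full inhibition = artemisinin control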; as to all read-outs here: nearly all actives have a fitted effect of over 60% in size; details: P. falciparum in erythrocytes, SYBR Green DNA, 72 h; for activity, negative = inhibition: at 28.7 µM (top of the series)
Summary of the method: (§1)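 Three-day growth assay of blood-stage parasites in erythrocytes (0.3% parasitemia, 2.5% hematocrit) at 37 C, 5% CO2, quantified by SYBR Green DNA staining after overnight detergent lysis.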

AA1029 = test: as above; details: P. falciparum in erythrocytes, SYBR Green DNA, 72 h; series mostly up to 28.7 µM
Summary of the method: as §1

AS120 = test: as above; details: P. falciparum in erythrocytes, SYBR Green DNA, 72 h; series mostly up to 28.7 µM
Summary of the method: as §1

ATS189 = test: as above; details: P. falciparum in erythrocytes, SYBR Green DNA, 72 h; series mostly up to 28.7 µM
Summary of the method: as §1

CP185 = test: as above; details: P. falciparum in erythrocytes, SYBR Green DNA, 72 h; series mostly up to 28.7 µM
Summary of the method: as §1

CP211 = test: as above; details: P. falciparum in erythrocytes, SYBR Green DNA, 72 h; series mostly up to 28.7 µM
Summary of the method: as §1

CP217 = test: as above; details: P. falciparum in erythrocytes, SYBR Green DNA, 72 h; series mostly up to 28.7 µM
Summary of the method: as §1

CP238 = test: as above; details: P. falciparum in erythrocytes, SYBR Green DNA, 72 h; series mostly up to 28.7 µM
Summary of the method: as §1

CP252 = test: as above; details: P. falciparum in erythrocytes, SYBR Green DNA, 72 h; series mostly up to 28.7 µM
Summary of the method: as §1

CP262 = test: as above; details: P. falciparum in erythrocytes, SYBR Green DNA, 72 h; series mostly up to 28.7 µM
Summary of the method: as §1

CP265 = test: as above; details: P. falciparum in erythrocytes, SYBR Green DNA, 72 h; series mostly up to 28.7 µM
Summary of the method: as §1

CP269 = test: as above; details: P. falciparum in erythrocytes, SYBR Green DNA, 72 h; series mostly up to 28.7 µM
Summary of the method: as §1

CP286 = test: as above; details: P. falciparum in erythrocytes, SYBR Green DNA, 72 h; series mostly up to 28.7 µM
Summary of the method: as §1

CP329 = test: as above; details: P. falciparum in erythrocytes, SYBR Green DNA, 72 h; series mostly up to 28.7 µM
Summary of the method: as §1

DFO2036 = test: as above; details: P. falciparum in erythrocytes, SYBR Green DNA, 72 h; series mostly up to 28.7 µM
Summary of the method: as §1

ECU = test: as above; details: P. falciparum in erythrocytes, SYBR Green DNA, 72 h; series mostly up to 28.7 µM
Summary of the method: as §1

FAB9 = test: as above; details: P. falciparum in erythrocytes, SYBR Green DNA, 72 h; series mostly up to 28.7 µM
Summary of the method: as §1

N140 = test: as above; details: P. falciparum in erythrocytes, SYBR Green DNA, 72 h; series mostly up to 28.7 µM
Summary of the method: as §1

TAB109 = test: as above; details: P. falciparum in erythrocytes, SYBR Green DNA, 72 h; series mostly up to 28.7 µM
Summary of the method: as §1
Potency is read from the fitted curve at half-maximal effect.

Sequence of ATP-dependent 6-phosphofructokinase (Trypanosoma brucei brucei) (O15648 whole entry, looked up): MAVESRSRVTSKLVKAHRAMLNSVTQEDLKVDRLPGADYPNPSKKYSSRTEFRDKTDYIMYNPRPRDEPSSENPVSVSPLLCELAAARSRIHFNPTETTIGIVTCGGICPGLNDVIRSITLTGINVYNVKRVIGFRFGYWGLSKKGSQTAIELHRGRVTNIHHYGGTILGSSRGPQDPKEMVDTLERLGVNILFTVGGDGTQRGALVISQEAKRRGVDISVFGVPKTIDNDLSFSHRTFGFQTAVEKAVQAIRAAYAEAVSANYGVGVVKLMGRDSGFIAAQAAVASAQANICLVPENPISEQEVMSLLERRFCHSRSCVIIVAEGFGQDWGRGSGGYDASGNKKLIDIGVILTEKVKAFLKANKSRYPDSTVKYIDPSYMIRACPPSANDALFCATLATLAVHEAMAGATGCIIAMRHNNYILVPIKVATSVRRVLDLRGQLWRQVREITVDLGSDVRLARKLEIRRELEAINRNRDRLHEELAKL

CC(=O)CC(c1ccccc1)C1C(=O)Oc2ccccc2C1=O (configuration not stated)
inactive: Potency [1] | activity, negative = inhibition ([2]; parasite line A) 13.7% | activity, negative = inhibition ([2]; parasite line B) 9.27% | Potency (AA1029) | Potency (AS120) | Potency (ATS189) | Potency (CP185) | Potency (CP211) | Potency (CP217) | Potency (CP238) | Potency (CP252) | Potency (CP262) | Potency (CP265) | Potency (CP269) | Potency (CP286) | Potency (CP329) | Potency (DFO2036) | Potency (ECU) | Potency (FAB9) | Potency (N140) | Potency (TAB109)

N#C/C(=C1/SCC(c2ccccc2Cl)S1)n1ccnc1 (configuration not stated)
inactive: Potency [1] | activity, negative = inhibition ([2]; parasite line A) -5.78% | activity, negative = inhibition ([2]; parasite line B) -14.7% | Potency (AA1029) | Potency (ATS189) | Potency (CP185) | Potency (CP211) | Potency (CP217) | Potency (CP238) | Potency (CP252) | Potency (CP262) | Potency (CP265) | Potency (CP269) | Potency (CP286) | Potency (CP329) | Potency (DFO2036) | Potency (FAB9) | Potency (TAB109)

C/C(=C(/CCOC(=O)C(C)C)SS/C(CCOC(=O)C(C)C)=C(\C)N(C=O)Cc1cnc(C)nc1N)N(C=O)Cc1cnc(C)nc1N
inactive: Potency [1] | activity, negative = inhibition ([2]; parasite line B) -17.2% | Potency (AA1029) | Potency (AS120) | Potency (ATS189) | Potency (CP185) | Potency (CP211) | Potency (CP217) | Potency (CP238) | Potency (CP252) | Potency (CP265) | Potency (CP269) | Potency (CP286) | Potency (ECU) | Potency (FAB9) | Potency (N140) | Potency (TAB109)

C#C[C@]1(O)CC[C@H]2[C@H]3[C@H](CC[C@@]21C)C1=C(CC(=O)CC1)C[C@@H]3C
inactive: Potency [1] | activity, negative = inhibition ([2]; parasite line A) -14.8% | activity, negative = inhibition ([2]; parasite line B) -21.9% | Potency (AA1029) | Potency (AS120) | Potency (ATS189) | Potency (CP185) | Potency (CP211) | Potency (CP217) | Potency (CP238) | Potency (CP252) | Potency (CP262) | Potency (CP265) | Potency (CP269) | Potency (CP286) | Potency (CP329) | Potency (DFO2036) | Potency (ECU) | Potency (FAB9) | Potency (N140) | Potency (TAB109)

Cc1cc(O)c2c(c1)OC1(C)CCC3C(C)(C)CCCC34COC2C14 (configuration not stated)
active: Potency (AA1029) 10 µM | Potency (N140) 12.6 µM
inactive: Potency [1] | activity, negative = inhibition ([2]; parasite line A) -27.8% | Potency (CP238) | Potency (CP286) | Potency (CP329) | Potency (FAB9)

CC[C@H]1OC(=O)[C@H](C)C(=O)[C@H](C)[C@@H](OC2O[C@H](C)C[C@H](N(C)C)[C@@H]2O)[C@@](C)(OC)C[C@@H](C)C(=O)[C@@H](C)C2N(CCCCn3cnc(-c4cccnc4)c3)C(=O)O[C@@]21C (some centres not stated)
inactive: Potency [1] | activity, negative = inhibition ([2]; parasite line A) -28.5% | Potency (CP185) | Potency (CP211) | Potency (CP238) | Potency (CP252) | Potency (CP262) | Potency (CP265) | Potency (CP269) | Potency (CP286) | Potency (CP329) | Potency (DFO2036) | Potency (FAB9)
active: Potency (ECU) 10 µM

CN(C)CC[C@@](O)(c1ccccc1)c1ccccc1Cl
active: Potency (AA1029) 4.47 µM | Potency (AS120) 8.91 µM | Potency (ATS189) 5.62 µM | Potency (CP185) 11.2 µM | Potency (CP217) 12.6 µM | Potency (CP238) 11.2 µM | Potency (CP252) 11.2 µM | Potency (CP265) 7.08 µM | Potency (CP269) 12 µM | Potency (CP286) 7.94 µM | Potency (DFO2036) 8.91 µM | Potency (ECU) 7.94 µM | Potency (N140) 4.47 µM | Potency (TAB109) 7.08 µM
inactive: Potency [1] | activity, negative = inhibition ([2]; parasite line A) -12.9% | Potency (CP262) | Potency (FAB9)

O=C1Oc2ccccc2C(=O)C1C(CC(O)c1ccc(-c2ccc(Br)cc2)cc1)c1ccccc1 (configuration not stated)
inactive: Potency [1] | activity, negative = inhibition ([2]; parasite line A) -67.1% | Potency (AA1029) | Potency (AS120) | Potency (CP185) | Potency (CP211) | Potency (CP217) | Potency (CP238) | Potency (CP252) | Potency (CP262) | Potency (CP265) | Potency (CP269) | Potency (CP286) | Potency (CP329) | Potency (FAB9) | Potency (N140) | Potency (TAB109)

CCOc1ccccc1O[C@@H](c1ccccc1)[C@@H]1CNCCO1
active: Potency (AA1029) 5.62 µM | Potency (AS120) 11.2 µM | Potency (ECU) 7.94 µM
inactive: Potency [1] | activity, negative = inhibition ([2]; parasite line A) -12.8% | Potency (CP185) | Potency (CP211) | Potency (CP262) | Potency (CP269) | Potency (CP329) | Potency (DFO2036) | Potency (FAB9)

CC1=C(C/C=C(\C)CCCC(C)CCCC(C)CCCC(C)C)C(=O)c2ccccc2C1=O (configuration not stated)
inactive: Potency [1] | activity, negative = inhibition ([2]; parasite line A) -26.3% | Potency (CP185) | Potency (CP211) | Potency (CP217) | Potency (CP238) | Potency (CP252) | Potency (CP262) | Potency (CP269) | Potency (CP329) | Potency (DFO2036) | Potency (ECU) | Potency (FAB9)

CCC1OC(=O)C[C@@H](O)[C@H](C)[C@@H](OC2OC(C)CC(N(C)C)C2O)[C@@H](CC=O)C[C@@H](C)C(=O)/C=C/[C@]2(C)OC2C1C (some centres not stated)
active: Potency (CP185) 2 µM | Potency (CP252) 3.55 µM | Potency (CP286) 1.12 µM | Potency (TAB109) 0.794 µM
inactive: Potency [1] | Potency (FAB9)

O=C(O)c1ccccc1-c1c2ccc(=O)cc-2oc2cc(O)ccc12
inactive: Potency [1] | Potency (CP269) | Potency (CP286) | Potency (CP329)

NC(C(=O)O)C(O)c1ccc(O)c(O)c1 (configuration not stated)
active: Potency [1] 4.47 µM | Potency ([2]; parasite line A) 14.1 µM | Potency (N140) 12.6 µM
